# Measurements taken from PubChem BioAssay AID602409 (Sanford-Burnham Center for Chemical Genomics, 2012).
# The list shows a part of the results. A number with no mark means an inactive call. Calls of active or inactive are those of the source.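 How the source made its calls: active means mean inhibition over four retests above 40%; inactive means the rest.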
# Target: C-X-C chemokine receptor type 6 (Homo sapiens) (UniProt O00574)
# Assay: CXCR6 receptor antagonists, confirmation, cell-based, single concentration, beta-arrestin, luminescence (AID 602409);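 further: receptor stimulated with 10 nM CXCL16 agonist; beta-galactosidase fragment complementation upon beta-arrestin recruitment to receptor; plate controls were CXCL16 plus DMSO for no effect and DMSO without CXCL16 for full effect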
# Conditions: CHO-K1 CXCR6 PathHunter beta-arrestin, at 20 µM, hits give high values
# Sequence of C-X-C chemokine receptor type 6 (Homo sapiens) (O00574 whole entry, looked up, the tested form may be a part): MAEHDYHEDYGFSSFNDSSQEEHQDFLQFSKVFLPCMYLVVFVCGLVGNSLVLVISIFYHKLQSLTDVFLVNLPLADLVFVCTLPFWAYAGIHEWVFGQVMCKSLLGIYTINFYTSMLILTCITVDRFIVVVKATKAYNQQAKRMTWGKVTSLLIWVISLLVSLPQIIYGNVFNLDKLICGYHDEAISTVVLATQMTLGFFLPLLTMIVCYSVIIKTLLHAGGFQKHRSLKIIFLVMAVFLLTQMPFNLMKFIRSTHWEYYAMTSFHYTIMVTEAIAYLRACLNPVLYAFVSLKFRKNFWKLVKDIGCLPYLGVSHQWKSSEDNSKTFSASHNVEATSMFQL
row,Compound,inhibition
1,O=C(CSc1cccc2cccnc12)N/N=C/c1cccnc1,67.2% (active)
2,Cc1ccc(-n2[nH]c(C)c(/C=N/N3C(=O)c4cccc5cccc(c45)C3=O)c2=O)cc1,60.2% (active)
3,CCN(CC)CCn1c(N)c(S(=O)(=O)c2ccccc2)c2nc3ccccc3nc21,55% (active)
4,CCCCNC(=S)N/N=C1\CCCCc2ccccc21,24.7%
5,COc1cccc2sc(N(CCCN(C)C)C(=O)CCS(=O)(=O)c3ccccc3)nc12,81% (active)
6,CCCCCCCCCCOC(=O)Cn1c(COc2cccc(OC)c2)[n+](C)c2ccccc21,4%
7,C/C(=N\NC(=O)Cc1ccc(Cl)cc1)c1ccccn1,104% (active)
8,O=C1C=CC(=O)N1c1ccc(N2CCCCC2)cc1,63.5% (active)
9,CCCCCCCCCCOC(=O)C[N+](C)(C)CC1CCCCC1O (centres undefined),14.4%
10,O=C(Nc1ccccc1Cl)/C(Cl)=C(\Cl)S(=O)c1ccccc1 (centres undefined),81% (active)
11,Cc1cc(C)nc(S/C=C/C(=O)c2ccccc2)n1,41.5% (active)
12,Cc1c(C(=O)NCCN(C)C)oc2ccc(S(=O)(=O)N3CCCC3)cc12,10.1%
13,CC(=O)/C(=N\Nc1ccc(Cl)cc1Cl)Sc1cccc2cccnc12,81% (active)
14,CCOCCCN1C(=O)C2C(C(=O)Nc3ccc(OCC)cc3)C3C=CC2(O3)C1C(=O)NC1CCCCC1 (centres undefined),-4.97%
15,COC(=O)/C=C\C(=O)Nc1cccc([N+](=O)[O-])c1,45.6% (active)
16,O=C(C1CC(=O)N(C2CCCCC2)C1)N1CCN(c2ccccc2)CC1 (centres undefined),3.17%
17,O=[N+]([O-])/C=C/c1ccc2c(ccn2Cc2ccccc2)c1,76.2% (active)
18,CCC(=O)OCCNc1nc(-c2ccccc2)nc2ccccc12,11.6%
19,CC(C)N=C1CCCC1C(=S)SSC(=S)C1CCCC1=NC(C)C (centres undefined),94.9% (active)
20,O=C(Nc1ccccc1)c1nnsc1S(=O)(=O)c1ccc(Cl)cc1,19.7%
21,Cc1cc(C(=O)NCCCc2ccccc2)no1,9.46%
22,COCCCNC(=S)NC(=O)c1ccc([N+](=O)[O-])cc1,19.8%
23,COc1ccc(-c2csc(Cc3nc(O)cs3)n2)cc1,77% (active)
24,CC(=O)Nc1cc(-c2ccc(N3CCN(C)CC3)cc2)cn2c(-c3ccc(F)cc3)cnc12,31.3%
